Experimental data published in the supplement of paper PMC10681739.

Key:
ETS1 [1] = target: T1, ETS1 (UniProt P14921); experiment: ETS1 binding intensity (PBM fluorescence), ETS1 alone (arbitrary fluorescence units); higher = stronger binding; conditions: ETS1 concentration 1 nM; RUNX1 concentration 0 nM
T1 sequence: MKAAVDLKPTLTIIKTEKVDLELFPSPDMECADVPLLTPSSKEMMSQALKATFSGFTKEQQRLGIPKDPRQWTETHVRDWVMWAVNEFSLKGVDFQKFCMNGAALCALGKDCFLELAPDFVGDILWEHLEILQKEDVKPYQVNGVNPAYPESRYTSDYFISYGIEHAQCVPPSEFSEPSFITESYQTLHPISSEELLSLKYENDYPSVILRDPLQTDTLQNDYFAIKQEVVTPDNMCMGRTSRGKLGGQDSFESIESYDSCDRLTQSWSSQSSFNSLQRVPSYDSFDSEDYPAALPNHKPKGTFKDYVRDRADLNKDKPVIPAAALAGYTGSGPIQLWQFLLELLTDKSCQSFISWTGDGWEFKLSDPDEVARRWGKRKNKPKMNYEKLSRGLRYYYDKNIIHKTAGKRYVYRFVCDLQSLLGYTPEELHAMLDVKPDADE

RUNX1 [2] = target: RUNX1 (UniProt Q01196); experiment: RUNX1 binding intensity (PBM fluorescence), RUNX1 alone (arbitrary fluorescence units); higher = stronger binding; conditions: RUNX1 concentration 2 nM; ETS1 concentration 0 nM
Sequence of RUNX1 (Q01196 whole entry): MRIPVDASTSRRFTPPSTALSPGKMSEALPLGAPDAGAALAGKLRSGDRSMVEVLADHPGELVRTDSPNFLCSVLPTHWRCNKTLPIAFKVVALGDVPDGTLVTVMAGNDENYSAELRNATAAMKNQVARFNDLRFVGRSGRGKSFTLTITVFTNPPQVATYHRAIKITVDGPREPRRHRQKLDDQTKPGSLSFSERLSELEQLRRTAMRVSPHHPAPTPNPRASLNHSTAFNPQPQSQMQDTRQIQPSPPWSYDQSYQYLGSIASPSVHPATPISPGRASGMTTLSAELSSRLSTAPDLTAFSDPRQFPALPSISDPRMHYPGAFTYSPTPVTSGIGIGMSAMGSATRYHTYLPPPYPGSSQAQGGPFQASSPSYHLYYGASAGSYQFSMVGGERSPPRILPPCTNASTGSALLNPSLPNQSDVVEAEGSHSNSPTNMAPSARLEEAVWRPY
Procedure: (§1)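 Cooperative gcPBM on 36-bp genomic probes with neighbouring ETS1 and RUNX1 sites. Recombinant human RUNX1 (2 nM) was incubated alone or with ETS1 (25 nM) and detected with anti-RUNX1 antibody plus Alexa488 secondary. Values are medians over 4 replicate spots; the RUNX1+ETS1 data were normalised to the RUNX1-only data. The probes sit in constant array flanks that are not printed.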

ETS1 [3] = target: T1, ETS1; experiment: ETS1 binding intensity (PBM fluorescence) in presence of RUNX1, normalised to ETS1-only experiment (arbitrary fluorescence units); higher = stronger binding; conditions: ETS1 concentration 1 nM; RUNX1 concentration 25 nM
RUNX1 [4] = target: RUNX1 (UniProt Q01196); experiment: RUNX1 binding intensity (PBM fluorescence) in presence of ETS1, normalised to RUNX1-only experiment (arbitrary fluorescence units); higher = stronger binding; conditions: RUNX1 concentration 2 nM; ETS1 concentration 25 nM
Procedure: as §1
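Wherever RUNX1 binding intensity (PBM fluorescence) in presence of ETS1, normalised to RUNX1-only experiment is given: Full-length recombinant human ETS1 or RUNX1 bound to double-stranded 36-bp genomic probes on microarrays, detected by protein-specific primary antibody and Alexa488 secondary, spot fluorescence as median of four replicate spots.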
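Wherever RUNX1 binding intensity (PBM fluorescence), RUNX1 alone is given: Full-length recombinant human RUNX1 bound to double-stranded 36-bp genomic probes on a high-density microarray, scored as Alexa488 fluorescence per spot via anti-RUNX1 antibody, median of four replicate spots.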

Sequence | ETS1 binding intensity (ETS1 [1]) | RUNX1 binding intensity (RUNX1 [2]) | ETS1 binding intensity (ETS1 [3]) | RUNX1 binding intensity (RUNX1 [4])
GTGGATTTCACATCCTGTCCTAGCGGTATGTTTGTC | 1470 | 783 | 1610 | 1750
TTGACTCGGGAATGTCCGGTCGTGGTAAGCAGGGTG | 770 | 683 | 858 | 999
GATTTGTCACAGGAAGTACCCACAGGCCAAGAAGTG | 5230 | 817 | 5790 | 1260
TTTAGACACCGCTTCCTGCCACAAGCCCAAGACTTA | 758 | 918 | 839 | 3470
CAGATCTGAAAGGGAAGTGGTTTCAAGAGGGTTCTT | 967 | 729 | 1130 | 865
TTTGATTTCCTGTCTCCATGTTGTGGTCAAGATTGC | 1080 | 1370 | 2990 | 4420
TGATGCACTTCCTGAGGGCCCGCATGTGGTAAACAC | 495 | 834 | 880 | 1480
CAGTGGCAGGAAGAGGTCAGAAACCACTCGTGGTGG | 718 | 816 | 870 | 1100
CCTGCCTGACCGGAAGTGCCCGCAACCCCACCGACC | 20600 | 1180 | 32600 | 2870
TCATAAGGAAGTGGAGTGTAGTAACCACAGGCCCCG | 417 | 829 | 1100 | 1340
GGGCGGGTGAGACCAGGATGTGGGTTCCCCCACCTT | 1880 | 775 | 3540 | 1120
GTGCTAAGTGAGGAAGTGCAGTTTACCGCACGGTGG | 839 | 675 | 2410 | 935
TCTAGTAAAAGAGGAAGTTCTTAACCACATTTCCAT | 2100 | 1020 | 9250 | 1620
AGGCGGCAGGAAATGACCCCATCCCGCAGCCTGGGC | 2480 | 806 | 5190 | 2040
TCCTGGCAGAGACCGGAAGTGCGGTCCGCGGAGCGT | 28200 | 739 | 43300 | 1800
AACCAATCGAGCGGAGGAAACCGCGGCGTTAGCGTG | 568 | 864 | 1020 | 840
CACCCATAGCACCCCGGAAACCACCTCCACCACCTG | 1890 | 1390 | 2240 | 2020
TCACATCCTGTAATGGTTTGCGCATACCACAGTTCT | 455 | 825 | 684 | 1740
TTTCACTTCCGGCATGTTTTTCACCCACAGGGATAT | 3910 | 1130 | 3980 | 2750
GGCCAGGCAGGAAGTCCCGCGCCACAAGCGGCCGTC | 3050 | 758 | 3300 | 1230

Sequence | ETS1 binding intensity (ETS1 [1]) | RUNX1 binding intensity (RUNX1 [2]) | ETS1 binding intensity (ETS1 [3]) | RUNX1 binding intensity (RUNX1 [4])
AGCGCCACACTTCCGCTTTGCGGCAGTGTGCGCCCC | 3490 | 730 | 3280 | 1890
TGTTTTCGCTCTTCCTGGCCTTGCGGGCAGCCAGGA | 390 | 1060 | 783 | 1510
TACAACTTGCAACGGAAACCACTTCAGGTTCATTAC | 1320 | 847 | 1280 | 866
AGAACAAAACAGGAAATAGTGGTTTGCAAAAATATA | 5780 | 736 | 8400 | 1730
GAGGACTTCCGGGTGCGTGTGATATCTGCGGGCCCG | 802 | 703 | 793 | 2110
GGGAGGTCACATCCTGCCCGCGGTCTCAGAAAAGCT | 821 | 782 | 989 | 2080
ACTCGGGAATGTCCGGTCGTGGTAAGCAGGGTGGCA | 516 | 803 | 529 | 1680
ACTTACAAAGGAAGTGACAGAACCACAGAAAAGACC | 1230 | 732 | 2660 | 1240
CTTTAAGGAGGCGGAAAAGTTAACCGCGATGGGCAG | 533 | 996 | 1430 | 1050
AGCAACAGGAAAGAACAGCCTGACCACAGCAGCCAC | 393 | 948 | 727 | 1050
GTGGTCGGGAGGGGAAGTGAGGCGGTTACCTCGGCG | 684 | 790 | 689 | 925
GCTTACACTTCCTCCCTGAACCCCTGCGGTTTCACA | 511 | 4160 | 1960 | 10200
AAAGAACTTCCTGAGGTGCTTGAGGTTAGGCTATGG | 487 | 727 | 498 | 1660
CCAGGGCCGGAAGTGCTGGTGGTGGTTTCCATCATG | 8960 | 733 | 13900 | 1750
CCCACTTCCTGTCTGCTTCCCTCCACCGCTCAGACC | 2890 | 1890 | 2650 | 4290
TTTGTGCCCCAACTTCCTCTGTGGCTTTTGGGTGGG | 650 | 898 | 969 | 1480
GCTGAGGCCGGAAGAGGGTGGGGCCGCGGTGGCTAG | 2170 | 756 | 3070 | 1260
CTGGGGATGTGTGACACTCAGAGAAACCACAAGGTG | 495 | 1010 | 1390 | 1140
CCTCCCTGAGGGGGAAGTGGTTTTTGAGTCTGAGTC | 579 | 859 | 1190 | 1020
